Mtb FBA inh – Mtb FBA enzyme inhibitors, primary screen, biochemical, fluorescence, strain H37Rv | purified M. tuberculosis FBA, fluorescence read-out | inhibition, % at 1 µM | Fructose-bisphosphate aldolase (Mycobacterium tuberculosis (strain ATCC 25618 / H37Rv)), … | 360,000 compounds, 2.3% hits; in the data active means inhibition above about 27%;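 further: 0% = vehicle and 100% = reference inhibitor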
Mtb betalactam – beta-lactam sensitization of Mtb H37Rv, H37Rv | M. tuberculosis H37Rv growth with meropenem, percent inhibition | inhibition, % at 25 µM | 330,000 compounds, 0.27% hits | AID 434955, 2010; call rule not given here;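 further: growth measured after seven days incubation then overnight dye step; 0% = bacteria only wells and 100% = bacteria with antibiotic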
GDH-TPI counter – GDH-TPI coupling enzyme inhibitors, primary screen, artefact control for M. tuberculosis FBA inhibitor project, biochemical, absorbance, full deck; GDH-TPI coupled enzyme counterscreen, NADH absorbance; inhibition, % at 4.8 µM; 360,000 compounds, 1.2% hits; in the data active means inhibition above about 30%;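 further: 0% = DMSO wells and 100% = wells lacking the enzyme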
RecA intein inh – Mtb RecA intein splicing inhibitors, primary screen, biochemical, fluorescence, HTS; Protein RecA (Mycobacterium tuberculosis (strain ATCC 25618 / H37Rv)), P9WHJ3; cell-free RecA intein splicing; inhibition, % (test concentration not listed); 290,000 compounds, 0.75% hits; AID 2221, 2009; in the data active means inhibition above about 30%;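 further: 0% = vehicle wells and 100% = reference inhibitor control wells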
UGM FP inh – M. tuberculosis UGM enzyme inhibitors, primary screen, biochemical, fluorescence polarization, single point; UDP-galactopyranose mutase (Mycobacterium tuberculosis (strain ATCC 25618 / H37Rv)), …; purified UGM, fluorescence polarization probe displacement; inhibition, % at 10 µM; 320,000 compounds, 0.06% hits; in the data active means inhibition above about 10%, passing the limit was not always enough
Rv3671c inh – Rv3671c serine protease inhibitors, primary screen, biochemical, fluorescence polarization, M. tuberculosis H37Rv; 320,000 compounds, 0.048% hits; P9WHR9; inhibition, % at 5.96 µM; in the data active means inhibition above about 38%;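 further: extracellular domain of Rv3671c used as enzyme; 0% = enzyme with DMSO and 100% = no enzyme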
Target sequence (P9WHR9 whole entry, looked up, the tested form may be a part): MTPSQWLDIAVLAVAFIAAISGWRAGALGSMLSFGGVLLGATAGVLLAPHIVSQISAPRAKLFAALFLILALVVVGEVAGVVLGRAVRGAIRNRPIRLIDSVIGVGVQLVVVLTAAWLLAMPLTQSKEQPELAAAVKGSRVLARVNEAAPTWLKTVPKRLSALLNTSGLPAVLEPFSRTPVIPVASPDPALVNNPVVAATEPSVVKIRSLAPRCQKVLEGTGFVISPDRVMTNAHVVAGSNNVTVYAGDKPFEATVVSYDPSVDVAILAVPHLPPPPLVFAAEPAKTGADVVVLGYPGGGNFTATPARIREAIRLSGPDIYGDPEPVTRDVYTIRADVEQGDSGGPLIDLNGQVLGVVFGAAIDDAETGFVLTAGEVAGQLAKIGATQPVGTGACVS
The depositor's hits bear a star; nt = no result shown; + = active, no number. An excerpt weighted towards active compounds, which were near 4% of everything screened.

SMILES	Mtb FBA inh	Mtb betalactam	GDH-TPI counter	RecA intein inh	UGM FP inh	Rv3671c inh
COc1cc(/C=C2/SC(=O)NC2=O)ccc1OCc1ccccc1	-1	25	43*	2	-2	2
CCN(CC)S(=O)(=O)c1cc(NC(=O)CNc2cccc(S(=O)(=O)N3CCCC3)c2)ccc1C	-1	-3	-3	4	6	-9
Cc1cc(C)nc(NS(=O)(=O)c2ccc(N/C=C/C(=O)c3ccc(Cl)cc3)cc2)n1	1	23	32*	-4	nt	-16
O=C(NCCc1c[nH]c2ccccc12)c1ccc2[nH]c(=O)c(=O)[nH]c2c1	3	6	4	-1	-2	-6
O=C(/C=C/c1ccccc1)Nc1nnc(-c2ccco2)o1	-3	62	45*	-5	1	13
Cc1nn(-c2ccccc2)c2nc(N)c(C(N)=O)cc12	71*	1	20	0	1	3
CCOC(=O)c1nc2c(=O)n(C)c(=O)n(C)c2n(C)c1=O	18	-4	16	-6	2	-7
Fc1cccc(/C=N/Nc2nc3ccccc3[nH]2)c1	nt	33	nt	-1	-1	10
CN(CC(=O)Nc1cccc(F)c1)C(=O)C1CCC(C(=O)N(C)CC(=O)Nc2cccc(F)c2)CC1 (stereo unspecified)	-2	nt	0	nt	nt	nt
CC(/C=C/c1ccccc1)=N\Nc1nc(-c2ccccc2)cs1	2	98	32*	-1	2	1
CCCCC1(C)OC(=O)C(=Cc2c[nH]c3ccccc23)C(=O)O1 (stereo unspecified)	-1	6	5	0	-3	-1
CCn1c(SCC(=O)Nc2oc(-c3ccccc3)c(-c3ccccc3)c2C#N)nnc1-c1ccncc1	0	1	32*	5	3	-6
CC(c1nccs1)N(C)c1nc2nonc2nc1N(C)C (stereo unspecified)	2	-3	25	-1	0	1
COc1cc(/C=N/Nc2nc3ccccc3[nH]2)ccc1O	3	7	50*	3	-4	11
CC1(C)SC(=S)N(/N=C/c2ccc(O)cc2)C1N(O)C(=O)Nc1ccc([N+](=O)[O-])cc1 (stereo unspecified)	-1	6	35*	-6	0	-45
O=C(NCCN1CCCCC1)Nc1cccc(F)c1	-2	-8	10	2	1	-3
Cc1cccc(C)c1NC(=O)/C(C#N)=C/c1ccsc1	-8	84	11	5	0	-1
CCN(CC)S(=O)(=O)c1ccc(N2CC(C(=O)NC3(C)CCS(=O)(=O)C3)CC2=O)cc1 (stereo unspecified)	-1	-5	2	nt	-1	-10
COc1cccc(CN(c2ccccc2C(=O)O)S(=O)(=O)c2ccc(C)cc2)c1	-2	nt	-2	nt	nt	nt
CCOC(=O)c1sc2nc(C)nc(NCc3ccccc3OC)c2c1C	0	2	5	3	-1	-4
Cc1cc(/C=C(\C#N)C(=O)O)c(C)n1CC(C)C	2	-4	35*	nt	0	4
COc1ccc(/C=N/NC(=O)c2cccnc2)c2ccccc12	3	27	36*	0	-1	5
O=C(Nc1ccc2c(c1)nc1n2CCN(C2CCCCC2)C1)NC1CCCCC1	nt	-16	nt	7	-1	7
CCOC(=O)c1c(NC(=O)COC(=O)CCNS(=O)(=O)c2ccccc2)sc(C(=O)NC)c1C	5	nt	-2	nt	nt	nt
O=C(CN(c1cc(Cl)ccc1Cl)S(=O)(=O)c1ccccc1)N1CCOCC1	1	2	1	1	-1	1
SMILES	Mtb FBA inh	Mtb betalactam	GDH-TPI counter	RecA intein inh	UGM FP inh	Rv3671c inh
C/C(=N\Nc1cccc(C(=O)O)c1)c1cc2ccccc2o1	-2	2	48*	nt	-2	8
Cc1cc(OC(=O)c2cc(Cl)ccc2Cl)c([N+](=O)[O-])c(=O)[nH]1	0	1	-2	-2	1	0
Cc1ccccc1C(=O)N(CC(=O)Nc1sc(C)c(C)c1C(N)=O)C1CCCC1	1	2	8	-1	0	9
COC(=O)c1ccc2c(CCO)c[nH]c2c1	+	9	17	0	1	8
Cc1ccc(C(CC(=O)c2ccco2)SCCO)cc1 (stereo unspecified)	1	93	33*	2	1	-5
O=c1oc2cc(O)ccc2c2oc3cc(O)ccc3c12	+	-10	35*	-16	1	-29
CN(C)c1ccc(C=NCCC2(c3ccccc3)CCOC(C)(C)C2)cc1 (stereo unspecified)	0	-6	56*	0	nt	-4
N#CN1CCC(NS(=O)(=O)c2ccc(C(F)(F)F)cc2)CC1	0	0	5	nt	1	-4
CSCCC(NC(C)=O)C(=O)Oc1ccc2c3c(c(=O)oc2c1)CCCC3 (stereo unspecified)	+	nt	6	-32	nt	nt
Cc1c(CC(=O)NCCCC(=O)O)c(=O)oc2cc3c(cc12)CCC(C)(C)O3	+	-4	26	0	-3	-7
O=C1CS/C(=N/N=C/c2c[nH]c3ccccc23)N1	1	4	35*	-5	0	1
COC(=O)Cc1c(C)c2ccc(OC(=O)c3ccco3)cc2oc1=O	+	57	17	0	-1	0
Cc1sc2nc(C)n(/N=C/N(C)C)c(=O)c2c1C	-4	-8	10	-1	3	-2
CCOc1cc(/C=C(/C#N)c2nc3ccccc3[nH]2)ccc1OCc1ccc(C(=O)O)o1	2	2	22	-10	4	-11
CCC(CC)C(=O)N1N=C(c2ccc(NS(C)(=O)=O)cc2)CC1c1ccc(C)cc1 (stereo unspecified)	+	6	29	0	0	-10
CC(C)CS(=O)(=O)C1=NSC2=NC(=O)/C(=C\c3ccc(OC(=O)c4ccco4)cc3)C(=N)N21	3	98	16	41*	-2	-5
CCOP(=O)(OCC)c1nc(/C=C/c2ccccc2)oc1NCc1ccc(OC)cc1	+	69	18	-14	-1	-1
O=c1c(-c2nc3ccccc3s2)cccn1Cc1ccc(Cl)cc1	142*	-16	10	-1	1	-18
O=[N+]([O-])c1ccc(O)c(C=Nc2ccc3nc(-c4ccccc4)[nH]c3c2)c1	+	10	21	4	4	5
Cc1ccc(NC(=O)COC(=O)[C@H](C)NC(=O)c2ccccc2)cc1S(=O)(=O)N1CCOCC1	-3	-4	7	1	0	-5

From PubChem
